Many of the other results were omitted from the sample, so hits are more common in it than they were.
YB-1 expr inh = YB-1 expression inhibition | actives 0.37% (n = 30,000) | U2OS, qRT-PCR YB-1 vs CDIP delta delta Cp, 16 h; hits give high values; zero = DMSO, each unit about twofold | delta delta Cp (YB-1 minus CDIP) (test concentration not listed);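 active = delta delta Cp rounded down to an integer at or above 3, about 3 SD of DMSO wells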;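 also: higher means less YB-1 transcript or more CDIP transcript relative to DMSO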
Numbers stand for hits.

Screening CC(C)c1cc2c(cc1O)[C@@]1(C)C[C@@H](O)CC(C)(C)C1CC2 (some centres undefined) returned YB-1 expr inh 4.5.
Screening C[C@]12CC[C@H](O)C[C@H]1CC[C@@H]1[C@@H]2CC[C@]2(C)[C@@H](c3ccc(=O)oc3)CC[C@]12O returned YB-1 expr inh inactive.
For Fc1ccc(C(OCCN2CCN(CCCc3ccccc3)CC2)c2ccc(F)cc2)cc1 the results were YB-1 expr inh inactive.
For C=C1[C@@H](C)[C@H]2[C@H](Cc3ccccc3)NC(=O)[C@]23[C@H](OC(C)=O)C=C[C@](C)(O)C(=O)[C@@H](C)C/C=C/[C@H]3[C@@H]1O the results were YB-1 expr inh inactive.
For c1ccc(CCCN2CCN(CCOC(c3ccccc3)c3ccccc3)CC2)cc1 the results were YB-1 expr inh 22.
Screening COc1ccc(Cl)cc1NC1=NCC(C)S1 (centres undefined) returned YB-1 expr inh 10.
For CC[C@@H]1/C=C\C=C\C[C@H](C)C(O)[C@](C)(O)C(=O)[C@H](C)C(O)[C@H](C)C(=O)[C@H](C)[C@@H](O)[C@H](C)/C=C/C(=O)O[C@H]2[C@@H](C)[C@@H](CC1)O[C@@]1(CC[C@@H](C)[C@@H](C[C@H](C)O)O1)[C@@H]2C (some centres undefined) the results were YB-1 expr inh inactive.
For C/C1=C/C(=O)O[C@@H]2C[C@@H](CC[C@H](C)/C=C\CC1)O[C@@](O)([C@@H]1CSC(=O)N1)C2 the results were YB-1 expr inh inactive.
For C[C@@H]1O[C@@H](O[C@H]2[C@H](O)[C@@H](O)[C@H](O[C@@H]3C=C4CC[C@@H]5C(CC[C@]6(C)[C@@H](c7ccc(=O)oc7)CC[C@]56O)[C@@]4(C)CC3)O[C@@H]2CO)[C@H](O)[C@H](O)[C@H]1O (some centres undefined) the results were YB-1 expr inh inactive.
Screening CC(=O)O[C@@H](c1nc2ccccc2c(=O)n1[C@@H]1C[C@@]2(OC1=O)c1ccccc1N1C(=O)[C@H](C)N(O)[C@@H]12)C(C)C returned YB-1 expr inh inactive.
`CC(C)c1cc2c(cc1O)[C@@]1(C)C[C@@H](O)CC(C)(CO)C1CC2` (some centres undefined) gave YB-1 expr inh inactive.
O=C1CC=C2C3CC4N(CCC45c4ccccc4N1C25)C/C3=C/CO (centres undefined) was read as YB-1 expr inh 10.
